Read-out in test [1]: TIMP metallopeptidase inhibitor 1 (TIMP1), TIMP1 (gene 7076)
Description: BSK_hDFCGF_TIMP1: BioMAP Diversity Plus: hDFCGF Assay for TIMP metallopeptidase inhibitor 1 (TIMP1) Biomarker Activity (AID 2283062). The conditions noted are these: primary human foreskin fibroblasts; actives raise or lower the signal. In outline: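 Primary human foreskin fibroblasts in the hDFCGF system were dosed with compound for 24 h, then TIMP-1 was measured by ELISA. Activity was fitted bidirectionally relative to DMSO control; parallel SRB staining assessed cytotoxicity.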

Read-out in test [2]: Monokine induced gamma interferon (MIG), CXCL9 (gene 4283)
Description: BSK_hDFCGF_MIG: BioMAP Diversity Plus: hDFCGF Assay for Monokine induced gamma interferon (MIG) Biomarker Activity (AID 2283063). The conditions noted are these: primary human foreskin fibroblasts; actives raise or lower the signal. In outline:
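ELISA read-out of MIG from primary human dermal fibroblasts 24 h post-dosing. Gain or loss of signal fitted bidirectionally, DMSO as baseline.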

Read-out in test [3]: Matrix Metallopeptidase 1 (MMP1), MMP1 (gene 4312)
In words: BSK_hDFCGF_MMP1: BioMAP Diversity Plus: hDFCGF Assay for Matrix Metallopeptidase 1 (MMP1) Biomarker Activity (AID 2283064). The conditions noted are these: primary human foreskin fibroblasts; actives raise or lower the signal. The method in brief: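 ELISA read-out of MMP1 from human foreskin fibroblasts (primary skin cells), 24 h post-dose. Gain or loss of signal was fitted bidirectionally versus DMSO negative control; cytotoxicity was checked by SRB in parallel cultures.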

Read-out in test [4]: Plasminogen activator inhibitor-1 (PAI1), SERPINE1 (gene 5054)
In words: BSK_hDFCGF_PAI1: BioMAP Diversity Plus: hDFCGF Assay for Plasminogen activator inhibitor-1 (PAI1) Biomarker Activity (AID 2283066). Conditions: primary human foreskin fibroblasts; actives raise or lower the signal. In outline:
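PAI-1 levels in human dermal foreskin fibroblasts were quantified by ELISA 24 h after dosing, with gain or loss analysed against DMSO. Overt cytotoxicity was checked by sulforhodamine B total-protein staining in parallel cultures.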

Read-out in test [5]: Intercellular Adhesion Molecule 1 (ICAM1), ICAM1 (gene 3383)
Description: BSK_KF3CT_ICAM1: BioMAP Diversity Plus: KF3CT Assay for Intercellular Adhesion Molecule 1 (ICAM1) Biomarker Activity (AID 2283067). The conditions noted are these: primary human keratinocytes with fibroblasts; actives raise or lower the signal. In outline: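 Human keratinocyte plus foreskin fibroblast primary co-culture was exposed to chemical for 24 h. ICAM-1 was then quantified by ELISA, and the data were fit bidirectionally against DMSO as the negative control and baseline.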

Read-out in test [6]: Interferon-gamma inducible Protein 10 (IP10), CXCL10 (gene 3627)
Description: BSK_KF3CT_IP10: BioMAP Diversity Plus: KF3CT Assay for Interferon-gamma inducible Protein 10 (IP10) Biomarker Activity (AID 2283068). The conditions noted are these: primary human keratinocytes with fibroblasts; actives raise or lower the signal. The method in brief: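 In a primary skin co-culture of keratinocytes and fibroblasts, IP-10 is quantified by ELISA at 24 h after dosing. SRB staining of parallel wells monitors overt toxicity. Curves are fitted both directions against DMSO.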

Read-out in test [7]: Interleukin-1 alpha (IL1a), IL1A (gene 3552)
In words: BSK_KF3CT_IL1a: BioMAP Diversity Plus: KF3CT Assay for Interleukin-1 alpha (IL1a) Biomarker Activity (AID 2283070). Conditions: primary human keratinocytes with fibroblasts; actives raise or lower the signal. The method in brief: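 Primary skin co-culture (keratinocytes, foreskin fibroblasts), 24 h exposure; ELISA for IL-1a; bidirectional curve fit vs DMSO.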

Read-out in test [8]: Transforming growth factor beta 1 (TGFb1), TGFB1 (gene 7040)
In words: BSK_KF3CT_TGFb1: BioMAP Diversity Plus: KF3CT Assay for Transforming growth factor beta 1 (TGFb1) Biomarker Activity (AID 2283072). The conditions noted are these: primary human keratinocytes with fibroblasts; actives raise or lower the signal. The method in brief:
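ELISA quantifies TGF-b1 at 24 h post-dose in a primary human skin co-culture of keratinocytes and fibroblasts, with gain or loss judged against DMSO. Parallel SRB total-protein staining flags overt cytotoxicity.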

Read-out in test [9]: Matrix Metallopeptidase 9 (MMP9), MMP9 (gene 4318)
Description: BSK_KF3CT_MMP9: BioMAP Diversity Plus: KF3CT Assay for Matrix Metallopeptidase 9 (MMP9) Biomarker Activity (AID 2283074).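 For AC50: MMP9 protein level quantified by ELISA in the co-culture.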 The conditions noted are these: primary human keratinocytes with fibroblasts; actives raise or lower the signal. The method in brief: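 ELISA read-out of MMP-9 at 24 h post-dosing in a co-culture of human skin keratinocytes and foreskin fibroblasts. Gain or loss of signal was fitted in both directions against DMSO.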

Read-out in test [10]: urokinase plasminogen activator (uPA), PLAU (gene 5328)
Description: BSK_KF3CT_uPA: BioMAP Diversity Plus: KF3CT Assay for urokinase plasminogen activator (uPA) Biomarker Activity (AID 2283075). The conditions noted are these: primary human keratinocytes with fibroblasts; actives raise or lower the signal. In outline: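 Skin co-culture (keratinocytes + foreskin fibroblasts), human primary; 24 h post-dose; uPA by ELISA; gain/loss fit vs DMSO baseline.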

Read-out in test [11]: CD40, CD40 (gene 958)
Description: BSK_LPS_CD40: BioMAP Diversity Plus: LPS Assay for CD40 Biomarker Activity (AID 2283076). The conditions noted are these: primary human HUVEC with PBMC; actives raise or lower the signal. In outline: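 Primary human umbilical vein endothelial cells co-cultured with peripheral blood mononuclear cells, LPS-stimulated, were dosed with chemical and read 24 h later. CD40 levels were measured by ELISA and fitted bidirectionally against DMSO as negative control and baseline.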

Read-out in test [12]: E-selectin (Homo sapiens) (UniProt P16581)
Description: BSK_LPS_Eselectin: BioMAP Diversity Plus: LPS Assay for Eselectin Biomarker Activity (AID 2283077). The conditions noted are these: primary human HUVEC with PBMC; actives raise or lower the signal. The method in brief: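 Human umbilical vein endothelial cells co-cultured with peripheral blood mononuclear cells under LPS stimulation; E-selectin measured by ELISA 24 h after chemical dosing. Activity fitted bidirectionally against DMSO as negative control and baseline.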

Read-out in test [13]: Interleukin-8 (IL8), CXCL8 (gene 3576)
In words: BSK_LPS_IL8: BioMAP Diversity Plus: LPS Assay for Interleukin-8 (IL8) Biomarker Activity (AID 2283078). Conditions: primary human HUVEC with PBMC; actives raise or lower the signal. In outline:
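Human umbilical vein endothelial cells co-cultured with PBMC were stimulated with LPS; IL-8 levels were measured by ELISA 24 h after chemical dosing. Activity was fitted bidirectionally against DMSO as negative control and baseline.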

A short description of test [14]: BSK_LPS_SRB: Viability Assessment in the BioMAP Diversity Plus: LPS Assay (AID 2283079).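 Note: total protein by sulforhodamine B absorbance as a cytotoxicity measure; measured one day after compound addition.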 Conditions: primary human HUVEC with PBMC. In outline:
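Human umbilical vein endothelial cells co-cultured with PBMC (LPS system) were dosed for 24 h. Total protein was stained with 0.1% sulforhodamine B after 10% TCA fixation, read at 560 nm, and fitted bidirectionally against DMSO baseline.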

Read-out in test [15]: Interleukin-1 alpha (IL1a), IL1A (gene 3552)
Description: BSK_LPS_IL1a: BioMAP Diversity Plus: LPS Assay for Interleukin-1 alpha (IL1a) Biomarker Activity (AID 2283080). The conditions noted are these: primary human HUVEC with PBMC; actives raise or lower the signal. In outline:
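Human umbilical vein endothelial cells co-cultured with peripheral blood mononuclear cells were LPS-stimulated and exposed to test chemicals for 24 h. IL-1 alpha was quantified by ELISA, with bidirectional curve fitting against DMSO as the negative control and baseline.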

Read-out in test [16]: Monocyte Chemoattractant Protein-1 (MCP1), CCL2 (gene 6347)
Description: BSK_LPS_MCP1: BioMAP Diversity Plus: LPS Assay for Monocyte Chemoattractant Protein-1 (MCP1) Biomarker Activity (AID 2283081).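 For AC50: co-culture stimulated with LPS; secreted MCP-1 protein quantified by ELISA in culture supernatant.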 Conditions: primary human HUVEC with PBMC; actives raise or lower the signal. In outline:
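HUVEC plus PBMC co-culture (human primary cells, LPS system) exposed to test chemical for 24 h; MCP-1 measured by ELISA. Bidirectional curve fitting against DMSO baseline; parallel SRB total-protein staining flags overt cytotoxicity.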

Read-out in test [17]: Vascular cell adhesion molecule 1 (VCAM1), VCAM1 (gene 7412)
In words: BSK_hDFCGF_VCAM1: BioMAP Diversity Plus: hDFCGF Assay for Vascular cell adhesion molecule 1 (VCAM1) Biomarker Activity (AID 2283065).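 Note: VCAM-1 protein level quantified by ELISA after 24 h chemical exposure.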 The conditions noted are these: primary human foreskin fibroblasts; actives raise or lower the signal. The method in brief:
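Primary human foreskin fibroblasts (hDFCGF system) were dosed with chemical and VCAM-1 was measured by ELISA 24 h later. Bidirectional curve fitting used DMSO as negative control and activity baseline.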

A short description of test [18]: BSK_KF3CT_SRB: Viability Assessment in the BioMAP Diversity Plus: KF3CT Assay (AID 2283069).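 Note: read 24 h after compound addition.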 Conditions: primary human keratinocytes with fibroblasts. The method in brief: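 SRB read-out at 560 nm (0.1% stain, TCA-fixed cells) gauges overt cytotoxicity in a human skin keratinocyte–fibroblast co-culture 24 h post-dosing. Signal change was fitted bidirectionally relative to DMSO control.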

Read-out in test [19]: TIMP metallopeptidase inhibitor 2 (TIMP2), TIMP2 (gene 7077)
In words: BSK_KF3CT_TIMP2: BioMAP Diversity Plus: KF3CT Assay for TIMP metallopeptidase inhibitor 2 (TIMP2) Biomarker Activity (AID 2283071). Conditions: primary human keratinocytes with fibroblasts; actives raise or lower the signal. The method in brief:
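TIMP-2 measured by ELISA at 24 h in human keratinocyte/fibroblast primary co-cultures exposed to chemicals. Both increases and decreases were fitted against DMSO. Parallel cultures were stained with SRB for total protein as an overt-cytotoxicity check.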

Read-out in test [20]: C-C motif chemokine 2 (Homo sapiens) (UniProt P13500)
Description: BSK_KF3CT_MCP1: BioMAP Diversity Plus: KF3CT Assay for Monocyte Chemoattractant Protein 1 (MCP1/CCL2) Biomarker Activity (AID 2283073). Conditions: primary human keratinocytes with fibroblasts; actives raise or lower the signal. The method in brief: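 Human keratinocyte plus foreskin fibroblast primary co-culture exposed to chemical for 24 h. MCP-1 levels measured by ELISA. Bidirectional curve fitting relative to DMSO negative control as baseline.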

Each structure is given as a SMILES string. The source made the active and inactive calls. Rule for the calls: active = hit-call score of the fitted dose curve at least 0.9, where 1 is the maximum; inactive = score below 0.9.

Sequence of E-selectin (Homo sapiens) (P16581 whole entry, looked up): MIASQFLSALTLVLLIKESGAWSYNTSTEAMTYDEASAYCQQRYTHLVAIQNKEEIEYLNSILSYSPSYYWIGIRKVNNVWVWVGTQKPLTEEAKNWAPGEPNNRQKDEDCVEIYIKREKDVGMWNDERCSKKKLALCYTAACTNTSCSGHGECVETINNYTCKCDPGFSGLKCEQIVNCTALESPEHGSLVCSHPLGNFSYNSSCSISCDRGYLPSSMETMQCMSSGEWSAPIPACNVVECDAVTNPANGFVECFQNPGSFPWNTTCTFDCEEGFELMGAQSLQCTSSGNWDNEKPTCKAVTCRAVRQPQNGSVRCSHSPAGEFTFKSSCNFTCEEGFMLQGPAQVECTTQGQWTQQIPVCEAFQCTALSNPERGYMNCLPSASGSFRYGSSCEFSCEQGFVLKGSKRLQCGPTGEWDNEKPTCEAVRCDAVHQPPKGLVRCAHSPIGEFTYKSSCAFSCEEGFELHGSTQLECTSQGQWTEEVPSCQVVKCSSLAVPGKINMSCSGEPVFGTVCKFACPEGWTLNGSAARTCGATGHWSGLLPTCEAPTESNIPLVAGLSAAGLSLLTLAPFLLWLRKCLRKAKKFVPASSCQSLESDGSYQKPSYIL

`CC(C)CCO`: the result in [1], in test [2], in [3], in test [4], in test [5] and in test [6] was inactive. The result in [7], in test [8], in test [9], in test [10], in test [11] and in test [12] was inactive. Also, the outcome in test [13], in [14], in test [15] and in [16] was inactive.

Broadly, the AC50 is the concentration at which the activity in the assay is half-maximal. Take `On1ccccc1=S`: the AC50 was 1.4 µM (active) in test [1]; 0.204 µM (active) in test [2]; 1.35 µM (active) in test [3]; 1.7 µM (active) in test [4]; 10.4 µM (active) in test [5]; 10.2 µM (active) in [7]. The AC50 in test [8] is 9.8 µM (active); in [9] it was 8.53 µM (active); in [10] it was 11 µM (active); in [11], 19.8 µM (active); in test [14] it was 26.2 µM (active); in test [15], 19.8 µM (active). In addition, the result in test [13] and in test [16] was inactive.

Regarding `O=C(CCCCCCCCc1cccnc1)N1CCC(C=C(c2ccccc2)c2ccccc2)CC1`, the AC50 in [1] is 7.71 µM (active); in test [2], 11.5 µM (active); in test [17] it was 8.47 µM (active); in test [4], 5.88 µM (active); in test [5], 16.6 µM (active); in test [6] it was 15.5 µM (active). Also, the AC50 in [18] was 14.7 µM (active); in test [7], 16.9 µM (active); in test [19] it was 10.8 µM (active); in test [8] it was 10.1 µM (active); in test [20], 16.9 µM (active); in test [10], 15.7 µM (active). Also, the AC50 was 8.31 µM (active) in test [11]; 14.4 µM (active) in test [12]; 12 µM (active) in [13]; 11.7 µM (active) in test [14]; 9.81 µM (active) in test [15]; 10.1 µM (active) in test [16].

Source of the values: PubChem BioAssay (EPA / NIEHS).
